Source: PubChem BioAssay
In the library only some 1.9% were active in any assay of this set; here they are far more common.
Furin inhibitor: blocks human furin protease activity. P09958. purified furin, fluorogenic substrate cleavage. inhibition, % at 20 µM or 30 µM. 220,000 tested, 0.061% active. AID 463115; in the data active means inhibition above about 25%
EP2 modulator: modulators of human EP2 prostaglandin E2 receptor | P43116 | EP2-expressing cells, cAMP HTRF FRET, PGE2 co-stimulation | induction, % at 25 µM | 260,000 tested, 0.83% active | AID 940;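 active means compounds whose cAMP rise, as percent of the full-agonist control response, exceeds 60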;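 further: rat C6 glioma line stably carrying human EP2 under a CMV promoter; the protocol text gives 20 µM as final concentration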
Target sequence (P43116 whole entry, looked up): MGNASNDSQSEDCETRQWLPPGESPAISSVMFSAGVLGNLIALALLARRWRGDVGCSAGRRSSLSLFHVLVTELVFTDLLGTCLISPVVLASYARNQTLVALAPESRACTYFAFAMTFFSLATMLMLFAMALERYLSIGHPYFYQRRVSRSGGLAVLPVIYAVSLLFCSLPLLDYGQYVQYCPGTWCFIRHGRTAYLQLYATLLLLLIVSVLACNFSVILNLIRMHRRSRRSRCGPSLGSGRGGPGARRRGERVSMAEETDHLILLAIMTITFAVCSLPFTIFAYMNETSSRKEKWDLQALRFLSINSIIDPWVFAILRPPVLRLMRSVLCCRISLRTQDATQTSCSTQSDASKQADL
m-calpain inh: blocks pig calpain II enzyme activity | 220,000 tested, 0.37% active | inhibition, % at 16 µM | purified calpain II, fluorogenic peptide substrate, 30 min | AID 1236;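 active means inhibition above about 50%, limit read from the data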
EP2 antag: inhibitors of human EP2 prostaglandin E2 receptor. P43116. C6 glioma cells expressing human EP2, cAMP TR-FRET; cells stimulated with saturating PGE2. inhibition, % at 25 µM. 260,000 tested, 0.52% active. AID 1422;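 active means percent inhibition above 40 after rounding to a whole number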;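 further: rat C6 glioma host cells with rolipram phosphodiesterase inhibitor present; the protocol text gives 20 µM as final concentration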
Efa HMGR inh: inhibitors of class II HMG-CoA reductase from Enterococcus faecalis; purified E. faecalis HMGR, NADPH absorbance 340 nm kinetic; inhibition, % at 10 µM; 190,000 tested, 0.41% active; AID 1066;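 active means inhibition above a set limit, the median over all tested compounds plus 3 SD, cut at about 9.5% in these data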;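 further: enzyme runs in reverse so mevalonate oxidation gives rising NADPH absorbance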
EP2 confirm: EP2 receptor cAMP induction, counter-screens negative | shares compounds with EP2 modulator | C6 glioma EP2 cells, cAMP HTRF induction; plus low (about EC15) PGE2 agonist | calls only at 20 µM (by protocol) | 1,300 tested, 47% active | AID 1080;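 active means cAMP induction above 50% in the main assay while under 30% in all four parallel counter assays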;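 further: rat C6 glioma cells stably expressing human EP2 receptor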
Large screens that a line does not name were inactive (follow-up assays come after a bar, where shown); ! = repeats disagree.

CC(=O)c1ccc(NC(=O)C(C)Sc2ncccc2-c2nc3ccccc3[nH]2)cc1 (stereo not drawn)	none (no result: Furin inhibitor, m-calpain inh, Efa HMGR inh)
O=C(Cc1ccc(Br)cc1)Nc1ccccc1Sc1ccccc1	EP2 modulator 68.1 | EP2 confirm active
Cc1ccc2[nH]c(=O)c(CN(CCCO)C(=O)c3ccc(Br)cc3)cc2c1	none (no result: Furin inhibitor, m-calpain inh, Efa HMGR inh)
CC(C)Sc1cc(N2CCOCC2)nc(-c2ccc(Cl)cc2)n1	EP2 modulator 82.2 | EP2 confirm inactive
FC(F)(F)c1cc(CO[C@H]2CCCN[C@H]2c2ccccc2)cc(C(F)(F)F)c1	EP2 modulator 68.0 (no result: Furin inhibitor, m-calpain inh, Efa HMGR inh) | EP2 confirm inactive
Fc1cccc(CSc2ncnc3c2oc2ccccc23)c1	EP2 modulator 80.0 | EP2 confirm inactive
CCOCc1c(C(=O)NC2=Nc3ccccc3NC(CC)=C2C(=O)OCC)oc2ccccc12	none
CCc1nn(CC(=O)N2CCCCCC2)c(=O)c2cc3occc3n12	none (no result: Furin inhibitor, m-calpain inh, Efa HMGR inh)
CCOc1ccc2nc(SCC(=O)Nc3ccc(C)cc3C)c(C#N)cc2c1	none (no result: Furin inhibitor, m-calpain inh, Efa HMGR inh)
Cc1cccc(Oc2sc(C(=O)c3ccccc3)c(N)c2C#N)c1	EP2 modulator 72.0 | EP2 confirm inactive
CC1CCN(c2nc3c(c(=O)[nH]2)CCN(Cc2ccnc4ccccc24)C3)CC1	none (no result: Furin inhibitor, m-calpain inh, EP2 antag, Efa HMGR inh)
CCOC(=O)c1cc2c(=O)n3cc(C)ccc3nc2n(CCN2CCOCC2)c1=N	none (no result: Furin inhibitor, m-calpain inh, Efa HMGR inh)
Cc1ccc(NC(=O)Cn2c(=O)n(CCCCC(=O)NCc3ccco3)c(=O)c3ccccc32)cc1	none
Cc1ccc(-c2cc(C(F)(F)F)nn2-c2ccc(S(N)(=O)=O)cc2)cc1	EP2 modulator 65.7 (no result: Furin inhibitor, m-calpain inh, Efa HMGR inh) | EP2 confirm active
Nc1[nH]n2c(=O)c3c(nc2c1N=Nc1ccccc1)CCCC3	EP2 modulator 90.3 | EP2 confirm active
COc1cc2c(cc1OC)-c1cc(N3CCCc4ccccc43)nc(=O)n1CC2	EP2 modulator 61.5 | EP2 confirm inactive
CCOC(=O)C1=C(CC)Nc2ccccc2N=C1NC(=O)c1oc2ccccc2c1C	EP2 modulator 68.5 | EP2 confirm inactive
O=C(Cn1ccc2ccc(F)cc21)Nc1cccc(-n2cnnc2)c1	none (no result: Furin inhibitor, m-calpain inh, Efa HMGR inh)
COc1ccc(-c2c(C(C)=O)c(C)nc3sc4c(c23)NC(c2ccccc2)NC4=O)cc1 (stereo not drawn)	EP2 modulator 70.2 | EP2 confirm inactive
Cc1cc(N/N=C/c2ccccc2)nc(N2CCOCC2)n1	none (no result: Efa HMGR inh)
CCCc1nc(SC2CCCC2)c2c(=O)n(C)c(=O)n(C)c2n1	EP2 modulator 79.4 | EP2 confirm active
Cc1sc2nc(C)n3c(=O)n(Cn4nnc5ccccc54)nc3c2c1C	none (no result: Furin inhibitor, m-calpain inh, Efa HMGR inh)
S=C(Nc1ccccc1Cl)N(Cc1ccccc1)Cc1ccccn1	EP2 modulator 75.5 | EP2 confirm active
CC(C)c1ccc2c(c1)CCC1C(C)(C(N)=O)CCCC21C (stereo not drawn)	none (no result: Furin inhibitor, m-calpain inh, Efa HMGR inh) | EP2 confirm active
CC(=O)O[C@H]1CC[C@@]2(C)[C@@H](CC[C@H]3[C@H]2CC(=O)[C@]2(C)[C@@H]3C[C@H]3CC(C)=CC(=O)[C@@H]32)C1	EP2 modulator 63.8, EP2 antag 44.9 (no result: Furin inhibitor, m-calpain inh, Efa HMGR inh) | EP2 confirm inactive
Cc1onc(-c2c(F)cccc2Cl)c1C(=O)OCn1nnc2ccccc2c1=O	EP2 modulator 77.3 | EP2 confirm inactive
O=c1c2c(-c3cccs3)csc2ncn1-c1ccccc1	none
COC(=O)c1ccccc1NC(=O)C(C)Oc1ccccc1 (stereo not drawn)	none | EP2 confirm inactive
Cc1ccc2nc(SCC(=O)NCc3ccco3)c(C#N)cc2c1	none
CNC[C@H](O)c1ccc(O)c(O)c1	EP2 modulator 86.0 | EP2 confirm inactive
CCOc1ccc(N2CC(C(=O)Nc3ccccc3)CC2=O)cc1 (stereo not drawn)	none (no result: Furin inhibitor, m-calpain inh, Efa HMGR inh)
O=C(CSc1ncnc2c1oc1ccccc12)Nc1cccc(F)c1	EP2 modulator 67.4 | EP2 confirm inactive
Cc1ccc2nc(SCC(=O)NCc3ccco3)c(C)cc2c1	EP2 modulator 68.6 | EP2 confirm active
CC1(C)CC(CC(=O)NC(=S)Nc2ccc([N+](=O)[O-])cc2)C(=O)O1 (stereo not drawn)	none
Clc1cc2c(nn1)Nc1ccccc1S2	none (no result: Efa HMGR inh)
CC(=O)N1Cc2ccccc2C(C)CC12CCCCC2 (stereo not drawn)	EP2 modulator 66.1 | EP2 confirm active
O=C(c1ccc(F)cc1)N1CCN(C2CCC(c3ccccc3)CC2)CC1 (stereo not drawn)	none
COc1ccc(OC)c(S(=O)(=O)N2CCC(C(=O)Nc3ccccc3Cl)CC2)c1	none (no result: Furin inhibitor, m-calpain inh, Efa HMGR inh)
COc1ccc(C(c2nnnn2C2CCCCC2)N2CCN(c3ccccc3F)CC2)cc1OC (stereo not drawn)	none (no result: Furin inhibitor, m-calpain inh, Efa HMGR inh)
CC(C)c1ccc(/C=N/Nc2cc(N3CCOCC3)nc(N3CCOCC3)n2)cc1	EP2 modulator 95.8 | EP2 confirm active
COc1ccc(OC(=O)c2cccc([N+](=O)[O-])c2)c(C(=O)/C=C/c2cccs2)c1	EP2 modulator 76.7 | EP2 confirm inactive
C[C@H]1CC[C@@H](C(C)(C)O)CC2=C1CC[C@@H]2C	none (no result: Furin inhibitor, m-calpain inh, Efa HMGR inh) | EP2 confirm inactive
Cc1ccc(S(=O)(=O)Nc2ccccc2C(=O)Nc2nc(-c3ccc(F)cc3)cs2)cc1	none
Cc1nc2c(-c3ccccc3)c(C)nn2c(C)c1CCC(=O)N1CCOCC1	EP2 modulator 78.3 | EP2 confirm inactive
CCOc1ccc(-n2nnnc2SCC(=O)N2CCN(C)CC2)cc1	none (no result: Furin inhibitor, m-calpain inh, Efa HMGR inh)
COc1ccc(C2CC(c3cccs3)=NN2C(=O)c2ccc(Br)o2)cc1 (stereo not drawn)	none | EP2 confirm inactive
O=C(Nc1ccccc1C(=O)O)c1ccc(NC(=O)c2ccc(Br)o2)cc1	none
O=c1c(O)c(-c2ccccc2)oc2ccc3occc3c12	EP2 modulator 74.2 (no result: Furin inhibitor, m-calpain inh, Efa HMGR inh) | EP2 confirm active
COc1cc2c(cc1OC)-c1cc(Nc3ccc4c(c3)OCCO4)nc(=O)n1CC2	none | EP2 confirm inactive
COc1ccc(C(=O)N/N=C/C(Br)=C/c2ccccc2)cc1	none
Cc1ccc(C2C(C#N)=C(N)Oc3cc(C)oc(=O)c32)o1 (stereo not drawn)	none
COc1ccc(-n2c(-c3cccc(OC)c3)nc(=S)c3c2CCCC3)cc1	EP2 modulator 77.0 | EP2 confirm inactive
CC(C)C1COC(c2cccn2Cc2ccccc2Cl)=N1 (stereo not drawn)	EP2 modulator 67.6 | EP2 confirm inactive
O=S(=O)(Cc1ccccc1)NCC1CCCN(Cc2ccc3nonc3c2)C1 (stereo not drawn)	none
Cc1cccc(NC(=O)CSc2ncnc3c2oc2ccccc23)c1	EP2 modulator 71.3 | EP2 confirm inactive
CSc1nnc(-c2ccc(F)cc2)o1	EP2 modulator 72.0 | EP2 confirm inactive
Cc1cccc2cc(CN(Cc3ccc4c(c3)OCO4)C(=O)C3CC3)c3nnnn3c12	none (no result: Furin inhibitor, m-calpain inh, Efa HMGR inh)
O=S(=O)(c1ccc(F)cc1)c1snnc1-c1ccccc1	EP2 modulator 68.7 | EP2 confirm active
